# The list is not random: actives were taken first. Their share in the collection is about 2%.
# KDM4E inh – blocks human JMJD2E demethylase activity; B2RXH2; JMJD2E catalytic domain, FDH-coupled NADH fluorescence (FDH is formaldehyde dehydrogenase); Potency, µM (series often up to 57.1 µM), most hits filed as inhibitors; 230,000 compounds, 1.6% hits; AID 2147; active means well fitted inhibition curve with a large enough effect, not every such curve was filed as active; inconclusive means small, poorly fitted or top-dose-only effect, or another doubt; inactive means no such curve, though single readings can be large or run the other way; further: nearly all actives have a fitted effect of over 50% in size
# TRb SRC2 PPI – disrupts binding of human TR beta to SRC2; Potency, µM (doses to about 106 µM), actives largely listed as inhibitors; TRbeta-SRC2 peptide binding, fluorescence polarization; receptor liganded with 1 µM T3; AID 1469; 280,000 compounds, 0.065% hits; further: nearly all actives have a fitted effect of over 50% in size
# Target sequence (P10828 whole entry, looked up): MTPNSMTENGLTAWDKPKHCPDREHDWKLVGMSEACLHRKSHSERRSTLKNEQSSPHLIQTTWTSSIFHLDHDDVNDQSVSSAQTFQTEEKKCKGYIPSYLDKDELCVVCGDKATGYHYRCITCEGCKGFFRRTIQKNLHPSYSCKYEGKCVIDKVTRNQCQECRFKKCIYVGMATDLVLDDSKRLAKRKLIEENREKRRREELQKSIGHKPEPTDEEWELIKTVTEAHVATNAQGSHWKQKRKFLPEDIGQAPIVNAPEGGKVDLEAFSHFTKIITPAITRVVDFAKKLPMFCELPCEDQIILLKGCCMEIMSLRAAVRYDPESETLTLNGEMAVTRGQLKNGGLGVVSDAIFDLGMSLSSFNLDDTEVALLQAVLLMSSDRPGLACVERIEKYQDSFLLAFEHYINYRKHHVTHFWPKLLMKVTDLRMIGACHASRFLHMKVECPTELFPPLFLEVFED
#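 Quantitative HTS by FP: 0.6 uM TRb LBD, 20 nM labeled SRC2 20-mer, 1 uM T3, 5% DMSO; 5 hr ambient incubation; % activity per concentration and potencies from concentration series.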
# TexasRed fluor – Texas Red fluorescence interference in TRb-SRC2 counter-screen; 280,000 compounds, 0.29% hits; Potency, µM (highest dose often 106 µM); TRb/SRC2 Texas Red total fluorescence interference; active means well fitted curve in either direction with a large enough effect; inconclusive means small, poorly fitted or top-dose-only effect
#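 Human TRβ ligand-binding domain (0.6 uM) and Texas Red SRC2 peptide (20 nM) in Tris buffer with 1 uM T3 and 5% DMSO were incubated with pinned compound for 5 hr at ambient temperature. Total fluorescence was computed as S + 2P (555/632 nm).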
# HTT cytoprotect – Huntington cell model cytoprotection by ATP luminescence. PC12 HTT-Q103 induced, cytoprotection, ATP luminescence, 40 h. Potency, µM (highest dose often 56.4 µM), hits mostly activators. 230,000 compounds, 0.14% hits; further: nearly all actives have a fitted effect of over 45% in size
#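 Quantitative HTS on tebufenozide-induced (100 nM) PC12 cells expressing HTTQ103 exon 1–GFP; compounds tested as a concentration series; survival measured via cellular ATP.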
# HTT aggregate – mutant huntingtin aggregation inhibition. PC12 HttQ103-GFP aggregates, Acumen cytometry, 40 h. Potency, µM (highest dose often 46.1 µM), hits mostly inhibitors. 220,000 compounds, 1.1% hits; further: nearly all actives have a fitted effect of over 60% in size
#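 Aggregate formation scored by laser-scanning cytometer (488 excitation, 500–530 emission) in lysed PC12 cells expressing Q103-GFP after 100 nM tebufenozide induction; library tested in dose series, with ATPLite reagent added in the multiplex.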
# Coupling enz – inhibits coupling enzyme system, counter-screen for aldolase hits. coupling enzyme system counterscreen, AmpLite Red fluorescence. activity change, negative = inhibition, % at 58.2 µM, hits read low. 290,000 compounds, 0.67% hits. AID 2472; in the data active means activity change below about -30%
#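 Final compound at 57.5 uM, incubated 10 min at RT with coupling enzyme reagent (glyceraldehyde-3-phosphate), then 20 min with substrate and AmpLite Red detection. Fluorescence read at 525/598 nm; tests interference with the coupling assay, not aldolase inhibition.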
# Numbers stand for hits; n = inactive; u = inconclusive; x = not tested or not shown; [ ] = remark or other dose. Unless noted, the call rests on the fitted dose curve; in most records, active means well fitted curve in the direction sought with a large enough effect; inconclusive means small, poorly fitted or top-dose-only effect, or another doubt; inactive means no such curve, though single readings can be large; an effect the other way counts as inactive or inconclusive.
SMILES,KDM4E inh,TRb SRC2 PPI,TexasRed fluor,HTT cytoprotect,HTT aggregate,Coupling enz
CC(C)Cn1nc(NC(=O)c2cccc(Cl)c2)c2cc3ccccc3nc21,x,n,1413µM[quencher],x,x,x
CCN(CC)c1ccc(/C=C(\C#N)c2nc(-c3cccs3)c(NC(C)=O)s2)cc1,n,u,u,n[10 µM],12.6µM,n
CCCCCCCCCCCCCCC/C=C/[C@@H](O)[C@H](NC(=O)CCCCCCCCCCCCC)OC (tested in a mixture with another compound),n,n,n,x,x,x
Cc1nc2cnc(N(C)C)nc2n(Cc2ccc(F)cc2)c1=O,x,x,x,n,x,n
Cn1cc(CN2CCc3c([nH]c4ccccc34)C2C(C)(C)C)cn1 (centres undefined),u,n,n,n[10 µM],n[9.22 µM],n
Cc1nnc(N/N=C/c2ccccc2O)n1N,n,n,n,n,n,-31.0
O=C(CN1CCN(c2ccc(O)cc2)CC1)Nc1cc([N+](=O)[O-])ccc1Cl,14.1µM,n,n,n[10 µM],n,n
CCCNC(=O)c1c(N)n(-c2cc(OC)cc(OC)c2)c2nc3ccccc3nc12,u,n,n,n[0.074 µM],17.8µM,n
O=[N+]([O-])C1=CC=C2C(=NC3(CCCCC3)N2O)C1=NCCc1ccccc1,n,n,n,n,n,-65
Cc1ccc(NC(=O)c2ccccc2NS(=O)(=O)c2ccc(Cl)s2)cc1,n,n,n,n[10 µM],3.2µM,n
CCOc1ccc(Nc2nc(N)c(C(=O)c3ccccc3Cl)s2)cc1,x,n,n,x,x,x
O=C(COc1ccccc1Cl)Nc1nc(-c2ccc(F)cc2)ns1,x,n,n,x,x,x
COc1cc(C2c3c(oc4ccccc4c3=O)C(=O)N2c2ccccn2)cc(OC)c1OC (centres undefined),x,n,0.04µM[quencher],x,x,x
O=C(NC1CCCCC1)c1ccc(Cn2c(SCc3cccc(F)c3)nc3cccnc32)cc1,x,n,n,x,x,x
Cn1nc(C(C)(C)C)cc1C(=O)NCc1ccc(N2CCCC2=O)cc1,n,n,n,n[10 µM],1.78µM,n
O=C(CN1C2=NCCCN2c2ccccc21)c1cccc(Br)c1,n,n,n,n[10 µM],4µM,n
COc1ccc(N(C(=O)CCl)C(C(=O)NCCc2ccccc2)c2cccs2)cc1 (centres undefined),n,n,n,n[10 µM],2.2µM,n
C[C@@H](CN1c2ccccc2Sc2ccccc21)N(C)C,n,n,n,n,x,n
CCOc1ccccc1/C=N/NC(=O)c1cccc(S(=O)(=O)N(CC)CC)c1,u,n,n,n[10 µM],u,-38
COC(=O)/C(C(C)=O)=C(\C=C\N(C)C)N(C)C,n,n,n,n,n,n
O=C(CCC(=O)Nc1ccc(F)cc1)N/N=C/c1ccccc1O,25.1µM,n,n,n,u,n
O=C(CON=C1c2ccccc2-c2ccccc21)NC12CC3CC(CC(C3)C1)C2,u,n,n,n[10 µM],11µM,n
Cc1ccccc1C(=O)NC1(C(F)(F)F)N=C(c2ccccc2)N(Cc2ccccc2)C1=O (centres undefined),x,n,10µM[quencher],x,x,x
O=C(NCC(c1ccc2c(c1)OCO2)N1CCN(c2ccccc2)CC1)C(=O)Nc1ccccc1 (centres undefined),x,n,n,x,x,x
CO[C@H]1/C=C/O[C@@]2(C)Oc3c(C)c(O)c4c(O)c(c(/C=N/N5CCN(C)CC5)c(O)c4c3C2=O)NC(=O)/C(C)=C\C=C\[C@H](C)[C@H](O)[C@@H](C)[C@@H](O)[C@@H](C)[C@H](OC(C)=O)[C@@H]1C,x,n,n,n,x,x
SMILES,KDM4E inh,TRb SRC2 PPI,TexasRed fluor,HTT cytoprotect,HTT aggregate,Coupling enz
O=C(NN=C1C2CC3CC(C2)CC1C3)c1ccncc1,n,n,n,n,n,n
O=c1c2ccccc2sn1-c1nccs1,7.9µM,n,n,n[10 µM],n,n
Cc1cccc(/C=N/NC(=O)C(C)Nc2cccc3ccccc23)n1 (centres undefined),u,n,n,n,n,n
O=S(=O)(c1cccs1)N1CCN(C/C=C/c2ccccc2)CC1,n,n,n,n[10 µM],n,n
O=C1CC(c2ccccc2O)Oc2ccc(O)cc21 (centres undefined),n,n,n,n[1.9 µM],x,n
Cc1cc([N+](=O)[O-])nn1CC(=O)N/N=C/c1ccc(O)cc1O,13µM,n,n,n[10 µM],n[9.22 µM],n
CC(=O)OCCNc1cc(N2CCN(C)CC2)c2noc3c2c1C(=O)c1ccccc1-3,n,44.7µM,50.1µM[fluorescent],n,n,n
C=CCOC(=O)NC(c1ccc(F)c(F)c1)C(C(C)=O)C(=O)OC (centres undefined),n,n,n,n,x,n
